This note sets out measurements from the supplement of paper PMC6411743.

± gives the standard deviation of the averaged measurements. Of roughly 6,500 targets only a part is listed; those with the largest changes were picked by preference.

What all share (assay): NP40-soluble protein abundance relative to vehicle (solubility fold change) (ratio); higher = more soluble protein in presence of ATP
One experiment addresses T1, SPAG7 (UniProt O75391).
T1 sequence (whole entry): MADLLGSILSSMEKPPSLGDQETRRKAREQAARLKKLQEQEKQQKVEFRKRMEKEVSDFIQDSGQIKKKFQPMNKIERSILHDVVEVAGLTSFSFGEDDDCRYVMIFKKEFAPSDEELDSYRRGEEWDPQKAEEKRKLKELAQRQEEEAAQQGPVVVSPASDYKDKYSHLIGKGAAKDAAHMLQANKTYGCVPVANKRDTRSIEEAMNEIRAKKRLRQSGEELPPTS
A digest of the protocol:
(§1)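 Jurkat crude lysate prepared with a Dounce homogeniser was treated at eight concentrations spanning 0.1 to 10 mM, 10 min at room temperature then 3 min at 37 °C. Solubilisation with 0.8% NP40 and benzonase and ultracentrifugation preceded TMT labelling of the supernatant for LC-MS/MS. Fold change against the detergent-processed vehicle was determined per replicate from vsn-normalised intensities, across three independent experiments.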

Experiment [1] concerns the target T2, UniProt O95294|O95294-2|O95294-3|O95294-4.
T2 sequence (whole entry): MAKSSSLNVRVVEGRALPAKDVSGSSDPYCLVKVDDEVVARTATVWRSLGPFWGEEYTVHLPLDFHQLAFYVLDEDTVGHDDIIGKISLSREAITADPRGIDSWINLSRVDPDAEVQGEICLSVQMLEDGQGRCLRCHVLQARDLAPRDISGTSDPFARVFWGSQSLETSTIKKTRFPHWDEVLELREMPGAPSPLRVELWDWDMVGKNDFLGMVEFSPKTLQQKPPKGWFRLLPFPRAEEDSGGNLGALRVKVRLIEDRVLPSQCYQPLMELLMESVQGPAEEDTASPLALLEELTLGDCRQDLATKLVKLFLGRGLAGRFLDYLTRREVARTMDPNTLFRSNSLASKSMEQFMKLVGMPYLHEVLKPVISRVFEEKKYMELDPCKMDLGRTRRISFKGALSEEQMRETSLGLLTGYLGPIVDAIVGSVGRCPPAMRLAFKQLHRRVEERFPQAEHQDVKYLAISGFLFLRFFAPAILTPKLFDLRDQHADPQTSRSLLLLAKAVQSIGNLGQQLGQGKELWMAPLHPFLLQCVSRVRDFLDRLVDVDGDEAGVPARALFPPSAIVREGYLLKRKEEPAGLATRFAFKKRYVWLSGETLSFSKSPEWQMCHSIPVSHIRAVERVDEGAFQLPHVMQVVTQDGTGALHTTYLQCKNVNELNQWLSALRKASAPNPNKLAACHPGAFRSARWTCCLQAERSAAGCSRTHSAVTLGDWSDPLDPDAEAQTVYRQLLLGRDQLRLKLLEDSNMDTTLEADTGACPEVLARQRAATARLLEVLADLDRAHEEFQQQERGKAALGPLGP
A digest of the protocol: as §1

The target in experiment [2] is T3, UniProt O95379-3|O95379-4.
T3 sequence (whole entry): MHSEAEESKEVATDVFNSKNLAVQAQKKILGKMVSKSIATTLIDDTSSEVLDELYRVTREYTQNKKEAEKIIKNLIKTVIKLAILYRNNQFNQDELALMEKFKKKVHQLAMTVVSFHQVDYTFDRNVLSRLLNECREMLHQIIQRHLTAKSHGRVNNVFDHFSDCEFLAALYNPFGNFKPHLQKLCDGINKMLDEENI
A digest of the protocol: as §1

In experiment [3] the target is T4, UniProt O95983|O95983-2|K7EIE8.
T4 sequence (whole entry): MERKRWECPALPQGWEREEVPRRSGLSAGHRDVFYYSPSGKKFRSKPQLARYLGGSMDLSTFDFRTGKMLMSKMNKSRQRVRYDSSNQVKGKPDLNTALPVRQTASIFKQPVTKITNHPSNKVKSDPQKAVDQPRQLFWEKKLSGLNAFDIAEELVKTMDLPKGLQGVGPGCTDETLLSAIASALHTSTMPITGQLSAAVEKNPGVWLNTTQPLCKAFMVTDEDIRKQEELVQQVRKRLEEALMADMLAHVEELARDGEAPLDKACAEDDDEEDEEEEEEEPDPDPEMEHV
An outline of the steps: as §1

On to `Nc1ncnc2c1ncn2[C@@H]1O[C@H](COP(=O)(O)OP(=O)(O)OP(=O)(O)O)[C@@H](O)[C@H]1O` [adenosine triphosphate], for which the NP40-soluble protein abundance with SPAG7 (concentration: 2mM) was determined as 0.964 ± 0.047; with SPAG7 (concentration: 4mM), 0.964 ± 0.04; in the experiment with SPAG7 (concentration: 6mM), 0.969 ± 0.046; in the experiment with SPAG7 (concentration: 8mM), 0.9594 ± 0.0036; with SPAG7 (concentration: 10mM), 0.903 ± 0.058; in experiment [1] (concentration: 1mM), 0.95 ± 0.03. The NP40-soluble protein abundance in experiment [1] (concentration: 2mM) is 0.96 ± 0.069; in experiment [1] (concentration: 4mM), 1.01 ± 0.058; in experiment [1] (concentration: 6mM), 0.994 ± 0.11; in experiment [1] (concentration: 8mM) it was 0.962 ± 0.13; in experiment [1] (concentration: 10mM), 0.965 ± 0.15; in experiment [2] (concentration: 1mM), 0.855 ± 0.036. Moreover, the NP40-soluble protein abundance in experiment [2] (concentration: 2mM) was 0.93 ± 0.019; in experiment [2] (concentration: 4mM) it was 0.885 ± 0.032; in experiment [2] (concentration: 6mM) it was 0.9504 ± 0.0062; in experiment [2] (concentration: 8mM), 0.932 ± 0.035; in experiment [2] (concentration: 10mM), 0.85 ± 0.1; in experiment [3] (concentration: 1mM), 1.03 ± 0.12. Also, the values for the NP40-soluble protein abundance in experiment [3] (concentration: 2mM) and in experiment [3] (concentration: 4mM) were 0.983 ± 0.078 and 0.98 ± 0.035, respectively.
